Test results taken from PubChem BioAssay (NCATS).
Results filed as inconclusive are left out. Unmarked numbers belong to inactive results. The source made the active and inactive calls. The call rests on the fitted dose curve; in most records, active means well fitted curve in the direction sought with a large enough effect; inconclusive means small, poorly fitted or top-dose-only effect, or another doubt; inactive means no such curve, though single readings can be large; an effect the other way counts as inactive or inconclusive. Starred links: 1 amine or outer side, 2 acyl side, 3 side chain; linkers in the order of their positions; H or OH if unused. Positions of bridges follow the written chain, without caps; N, C: chain ends. Non-standard residues stand in square brackets, D forms with d. Residues, ends and D or L forms follow the SMILES beside them. Chains are numbered I, II in the order given. *: point of attachment. Actinocin(9to1) = Cc1c2oc3c(C)ccc(C(=O)[*:1])c3nc-2c(C(=O)[*:2])c(N)c1=O; NMeV = CN[CH](C(=O)O)C(C)C; Cbz = O=C(OCc1ccccc1)*; Sar = CNCC(=O)O

System: not listed separately
Test: qHTS of pediatric cancer cell lines to identify multiple opportunities for drug repurposing: Confirmatory screen for SK-N-SH cells (AID 1347129);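 further: cells exposed to compound for 48 h before viability read; nearly all actives have a fitted effect of over 60% in size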; further: potency means the concentration at half of the fitted maximal effect;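 on activity change, negative = cytotoxic: plate controls were DMSO for no effect and bortezomib control for full effect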
Settings: SK-N-SH neuroblastoma cell viability; series mostly up to 46.1 µM; activity change, negative = cytotoxic: at the top concentration
Procedure, shortened: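 Viability after 48 h compound treatment at 37C, 500-1,000 cells/well, read as ATP luminescence with CellTiter-Glo. Primary screens used 11-point (MIPE, 0.78 nM-46 µM) or 8-point (NPC, 0.59 nM-46 µM) final concentrations; follow-up screens used 11-point dilutions.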

| SMILES | Potency | activity change, negative = cytotoxic [%] |
| --- | --- | --- |
| O=C(C=Cc1ccc(CN(CCO)CCc2c[nH]c3ccccc23)cc1)NO | 118 nM (active) |  |
| COc1cc([C@@H]2c3cc4c(cc3[C@@H](O[C@@H]3O[C@@H]5CO[C@@H](c6cccs6)O[C@@H]5[C@H](O)[C@@H]3O)[C@H]3COC(=O)[C@H]23)OCO4)cc(OC)c1O | 3320 nM (active) |  |
| CO[C@@H]1[C@@H](O)[C@H](O)[C@@H](n2c3c(Cl)cccc3c3c4c(c5c6cccc(Cl)c6[nH]c5c32)C(=O)NC4=O)O[C@@H]1CO | 2640 nM (active) |  |
| C#CCC(Cc1cnc2nc(N)nc(N)c2n1)c1ccc(C(=O)N[C@@H](CCC(=O)O)C(=O)O)cc1 (stereo partly specified) |  | -3.54 |
| Cn1cc(CNCC2CCN(c3ncc(C(=O)NO)cn3)CC2)c2ccccc21 | 469 nM (active) |  |
| COc1cccc2c1C(=O)c1c(O)c3c(c(O)c1C2=O)C[C@@](O)(C(C)=O)C[C@H]3O[C@H]1C[C@H](N)[C@H](O)[C@H](C)O1 | 662 nM (active) |  |
| Cc1c2oc3c(C)ccc(C(=O)NC4C(=O)NC(C(C)C)C(=O)N5CCCC5C(=O)N(C)CC(=O)N(C)C(C(C)C)C(=O)OC4C)c3nc-2c(C(=O)NC2C(=O)NC(C(C)C)C(=O)N3CCCC3C(=O)N(C)CC(=O)N(C)C(C(C)C)C(=O)OC2C)c(N)c1=O (stereo unspecified) (I: TVP[Sar][NMeV] / II: TVP[Sar][NMeV]; ester I:1-I:C, II:1-II:C; linker I:N-II:N via Actinocin(9to1); configuration not given here) | 18.7 nM (active) |  |
| CC(=O)O[C@H]1C[C@@H]2CC[C@H]3[C@H]4C[C@H]([N+]5(C)CCCCC5)[C@@H](OC(C)=O)[C@@]4(C)CC[C@@H]3[C@@]2(C)C[C@H]1N1CCCCC1 | 20900 nM (active) |  |
| COc1ccc(C[C@@H](C)[C@@H](C)Cc2ccc(OC)c(OC)c2)cc1OC |  | -17.3 |
| C=CCNC1=C2C[C@@H](C)C[C@H](OC)[C@@H](O)[C@@H](C)C=C(C)[C@H](OC(N)=O)[C@@H](OC)C=CC=C(C)C(=O)NC(=CC1=O)C2=O | 1870 nM (active) |  |
| CCC(C(=O)O)C1CCC(C)C(C(C)C(O)C(C)C(=O)C(CC)C2OC3(C=CC(O)[C@@]4(CC[C@](C)(C5CC[C@@](O)(CC)C(C)O5)O4)O3)C(C)CC2C)O1 (stereo partly specified) | 5900 nM (active) |  |
| COc1ccc2c(c1OC)C(=O)OC2[C@H]1c2c(cc3c(c2OC)OCO3)CCN1C (stereo partly specified) |  | -23.9 |
| Oc1ccc(-c2ccc(-c3cc(Nc4cccc(CNC5CC5)c4)n[nH]3)cc2)c(O)c1 |  | -1.73 |
| COc1cc2ncnc(Nc3cccc(Br)c3)c2cc1OC | 20900 nM (active) |  |
| CCN(CC)Cc1ccc2cc(COC(=O)Nc3ccc(C(=O)NO)cc3)ccc2c1 |  | 0.586 |
| COc1cccc2c1C(=O)c1c(O)c3c(c(O)c1C2=O)C[C@@](O)(C(=O)CO)C[C@@H]3O[C@H]1C[C@H](N)[C@H](OC2CCCCO2)[C@H](C)O1 (stereo partly specified) | 4690 nM (active) |  |
| CNC(=O)c1ccc(Nc2cc(Nc3ccccc3S(=O)(=O)C(C)C)c3cc[nH]c3n2)nc1 | 5900 nM (active) |  |
| CC(C)C[C@@H](C=O)NC(=O)[C@H](CC(C)C)NC(=O)[C@H](CC(C)C)NC(=O)OCc1ccccc1 (Cbz-Leu-Leu-Leu-aldehyde) | 833 nM (active) |  |
| CC(C)NC[C@@H](C(=O)N1CCN(c2ncnc3c2[C@H](C)C[C@H]3O)CC1)c1ccc(Cl)cc1 | 16600 nM (active) |  |
| CC1(C)O[C@@H]2C[C@H]3[C@@H]4CCC5=CC(=O)C=C[C@]5(C)[C@@H]4[C@@H](O)C[C@]3(C)[C@]2(C(=O)CO)O1 |  | 7.28 |

System: Zika virus NS2B-NS3 protease
Test: Primary screen GU AMC qHTS for Zika virus inhibitors (AID 1347154);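 further: 0% = no-inhibitor control and -100% = no-enzyme control; nearly all actives have a fitted effect of over 70% in size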
Settings: Zika NS2B-NS3 unlinked protease, AMC fluorogenic substrate; series mostly up to 54.1 µM; activity change, negative = inhibition: at the top concentration
Procedure, shortened: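 Unlinked Zika NS2B hydrophilic domain–NS3 protease complex at 25 nM in 10 mM Tris-HCl pH 8.0, 0.01% Tween 20, with an AMC peptide substrate. Fluorescence change (340/450 nm) over 15 min at room temperature, normalized to controls, fitted to 4-parameter Hill.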

| SMILES | activity change, negative = inhibition [%] | Potency |
| --- | --- | --- |
| O=C(O)C[C@H](O)C[C@H](O)C=Cc1c(C2CC2)nc2ccccc2c1-c1ccc(F)cc1 | 21.5 |  |
| CN(C)c1ccc(C(=O)NCCCCCCC(=O)NO)cc1 | 1.91 |  |
| C[N+](C)([O-])CCNc1ccc(NCC[N+](C)(C)[O-])c2c1C(=O)c1c(O)ccc(O)c1C2=O | 11.9 |  |
| Cc1cc(Nc2ncc3c(n2)N(C)C(=O)N(c2cc(NC(=O)c4cccc(C(F)(F)F)c4)ccc2C)C3)n(C)n1 | 18 |  |
| CC(C)N1[N]C(=C2C=c3cc(O)ccc3=N2)c2c(N)ncnc21 | 0.671 |  |
| CC(=O)[C@]1(O)Cc2c(O)c3c(c(O)c2[C@@H](O[C@H]2C[C@H](N)[C@@H](O)[C@H](C)O2)C1)C(=O)c1ccccc1C3=O | 8.95 |  |
| CN[C@H]1[C@@H](O)[C@@H]2O[C@@H]3O[C@H](C)CC(=O)[C@]3(O)O[C@@H]2[C@@H](NC)[C@H]1O | -7.51 |  |
| COc1cc(OC)c(C=CS(=O)(=O)Cc2ccc(OC)c(NCC(=O)O)c2)c(OC)c1 | -5.74 |  |
| O=C(NCc1ccccc1)[C@H](Cc1ccccc1)NC(=O)[C@@H]1O[C@@H]1C(=O)NCCc1ccc(O)cc1 | -3.98 |  |
| COc1ccc(C(C)=O)c(O)c1 | 13.5 |  |
| CC(=O)SCC(Cc1ccccc1)C(=O)NCC(=O)OCc1ccccc1 (stereo unspecified) | 10.7 |  |
| Oc1cc(-c2nc(-c3ccccc3)[nH]c2-c2ccncc2)ccc1Cl | 1.39 |  |
| COc1cc([C@@H]2c3cc4c(cc3[C@@H](O[C@@H]3O[C@@H]5CO[C@@H](c6cccs6)O[C@@H]5[C@H](O)[C@@H]3O)[C@H]3COC(=O)[C@H]23)OCO4)cc(OC)c1O | 12.1 |  |
| Cn1cc(CNCC2CCN(c3ncc(C(=O)NO)cn3)CC2)c2ccccc21 | 2.76 |  |
| COc1cccc2c1C(=O)c1c(O)c3c(c(O)c1C2=O)C[C@@](O)(C(C)=O)C[C@H]3O[C@H]1C[C@H](N)[C@H](O)[C@H](C)O1 | -6.77 |  |
| Cc1c2oc3c(C)ccc(C(=O)NC4C(=O)NC(C(C)C)C(=O)N5CCCC5C(=O)N(C)CC(=O)N(C)C(C(C)C)C(=O)OC4C)c3nc-2c(C(=O)NC2C(=O)NC(C(C)C)C(=O)N3CCCC3C(=O)N(C)CC(=O)N(C)C(C(C)C)C(=O)OC2C)c(N)c1=O (stereo unspecified) (I: TVP[Sar][NMeV] / II: TVP[Sar][NMeV]; ester I:1-I:C, II:1-II:C; linker I:N-II:N via Actinocin(9to1); configuration not given here) |  | inactive |

| SMILES | activity change, negative = inhibition [%] | Potency |
| --- | --- | --- |
| CC(=O)O[C@H]1C[C@@H]2CC[C@H]3[C@H]4C[C@H]([N+]5(C)CCCCC5)[C@@H](OC(C)=O)[C@@]4(C)CC[C@@H]3[C@@]2(C)C[C@H]1N1CCCCC1 | -10 |  |
| COc1ccc(C[C@@H](C)[C@@H](C)Cc2ccc(OC)c(OC)c2)cc1OC | -4.56 |  |
| N#Cc1c(NC(=O)c2cccc3ccccc23)sc2c1CCCC2 | 6.35 |  |
| C=CCNC1=C2C[C@@H](C)C[C@H](OC)[C@@H](O)[C@@H](C)C=C(C)[C@H](OC(N)=O)[C@@H](OC)C=CC=C(C)C(=O)NC(=CC1=O)C2=O | -9.23 |  |
| COc1ccc2c(c1OC)C(=O)OC2[C@H]1c2c(cc3c(c2OC)OCO3)CCN1C (stereo partly specified) | 8.27 |  |
| Oc1ccc(-c2ccc(-c3cc(Nc4cccc(CNC5CC5)c4)n[nH]3)cc2)c(O)c1 | -3.06 |  |
| COc1cc2ncnc(Nc3cccc(Br)c3)c2cc1OC |  | inactive |
| CCN(CC)Cc1ccc2cc(COC(=O)Nc3ccc(C(=O)NO)cc3)ccc2c1 | -2.9 |  |
| COc1cccc2c1C(=O)c1c(O)c3c(c(O)c1C2=O)C[C@@](O)(C(=O)CO)C[C@@H]3O[C@H]1C[C@H](N)[C@H](OC2CCCCO2)[C@H](C)O1 (stereo partly specified) | 10.5 |  |
| CNC(=O)c1ccc(Nc2cc(Nc3ccccc3S(=O)(=O)C(C)C)c3cc[nH]c3n2)nc1 | -7.48 |  |
| CC(C)C[C@@H](C=O)NC(=O)[C@H](CC(C)C)NC(=O)[C@H](CC(C)C)NC(=O)OCc1ccccc1 (Cbz-Leu-Leu-Leu-aldehyde) |  | inactive |
| CC(C)NC[C@@H](C(=O)N1CCN(c2ncnc3c2[C@H](C)C[C@H]3O)CC1)c1ccc(Cl)cc1 | 13.9 |  |
| NS(=O)(=O)OC[C@@H]1C[C@@H](n2ccc3c(N[C@H]4CCc5ccccc54)ncnc32)C[C@H]1O | 10.7 |  |
| CC1(C)O[C@@H]2C[C@H]3[C@@H]4CCC5=CC(=O)C=C[C@]5(C)[C@@H]4[C@@H](O)C[C@]3(C)[C@]2(C(=O)CO)O1 | -2.14 |  |
| CC(=O)O[C@@]12CO[C@H]1C[C@H](O)[C@@]1(C)C(=O)[C@H](O)C3=C(C)[C@@H](OC(=O)C(O)[C@@H](NC(=O)OC(C)(C)C)c4ccccc4)C[C@@](O)([C@@H](OC(=O)c4ccccc4)[C@@H]21)C3(C)C (stereo partly specified) | 6.61 |  |
